Reference: PubChem BioAssay (EPA / NIEHS)
Results filed as inconclusive are left out. The source made the active and inactive calls. Rule for the calls: active = hit-call score of the fitted dose curve at least 0.9, where 1 is the maximum; inconclusive = response in the unintended direction; inactive = score below 0.9.

Assays:
[1] = ATG_XTT_Cytotoxicity: Cytotoxicity Assessment in the Attagene TRANS-FACTORIAL HepG2 Assay (AID 2283584)
Method in brief: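 Cells: human HepG2, transiently transfected with MRTU reporter constructs. Exposure 24 h. Readout: XTT, cell number. Baseline/neg ctrl DMSO; loss-of-signal scored.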

[2] = biological target: Cellular tumor antigen p53 (Homo sapiens) (UniProt P04637); experiment: TOX21_p53_BLA_p2_ratio: Tox21 HCT-116 p53 Agonism Beta-lactamase Assay, Ratio, Phase 2 (AID 2283592)
Method in brief: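 Plated HCT116 p53-bla cells (4000/well) received compound after 5 h, then 16 h at 37C/5% CO2. CCF4-AM added, 2 h RT. Ratio of 460 to 530 nm emission taken as the p53 reporter signal.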

[3] = TOX21_p53_BLA_p2_viability: Viability Assessment in the Tox21 HCT-116 p53 Agonism Beta-lactamase Assay, Phase 2 (AID 2283591);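 note: compound exposure lasted 16 h at 37 °C; actives lower the ATP signal meaning cytotoxicity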
Method in brief: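 HCT-116 p53-bla cells (4000/well) rested 5 h at 37C, then received compounds in DMSO (217-fold dilution) for 16 h at 37C, 5% CO2. After the CCF4 read, CellTiter-Glo was added; ATP luminescence was read after 30 min at room temperature.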

Chain of Cellular tumor antigen p53 (Homo sapiens) (P04637 whole entry, looked up): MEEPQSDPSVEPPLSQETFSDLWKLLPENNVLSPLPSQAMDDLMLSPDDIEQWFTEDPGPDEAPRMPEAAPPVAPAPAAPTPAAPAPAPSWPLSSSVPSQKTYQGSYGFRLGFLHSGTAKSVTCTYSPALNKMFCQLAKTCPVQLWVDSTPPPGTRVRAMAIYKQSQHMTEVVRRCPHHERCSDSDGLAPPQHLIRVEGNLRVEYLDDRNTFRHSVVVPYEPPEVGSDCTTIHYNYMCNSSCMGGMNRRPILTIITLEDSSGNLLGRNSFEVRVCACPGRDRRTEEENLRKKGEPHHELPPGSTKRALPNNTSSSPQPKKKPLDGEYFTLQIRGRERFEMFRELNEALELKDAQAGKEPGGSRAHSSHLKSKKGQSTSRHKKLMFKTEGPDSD

| Structure (SMILES) | outcome [1] | outcome [2] | outcome [3] |
| --- | --- | --- | --- |
| CC1CC(=O)CC(C)(C)C1 (stereo not drawn) | inactive | inactive |  |
| CC1=CCC2CC1C2(C)C (stereo not drawn) |  |  | inactive |
| CC1=CC(C)C(C=O)CC1 (stereo not drawn) |  | inactive |  |
| CCOC(=O)c1ccccc1C |  | inactive | inactive |
| CC(=O)c1ccccc1O | inactive | inactive |  |
| CC(=O)OC/C=C(/C)CCC=C(C)C | inactive | inactive |  |
| CCC(C)(O)CCCC(C)C (stereo not drawn) | inactive | inactive |  |
| CO[Si](C)(C)OC | inactive | inactive |  |
| O=C(O)C1CCC(C(=O)O)CC1 (stereo not drawn) |  | inactive | inactive |
| Cc1ccccc1CCO |  |  | inactive |
| OCCCc1ccccc1 |  | inactive | inactive |
| CC(C)c1cc(C(C)C)cc(C(C)C)c1 |  |  | inactive |
| CCCCCCCC(=O)OCC(COC(=O)CCCCCCC)OC(=O)CCCCCCC |  | inactive | inactive |
| CCCCCCOC(=O)CCCCC(=O)OCCCCCC |  | inactive | inactive |
| C=C(C)C(=O)OCCOC(=O)C(=C)C |  | inactive | inactive |
| CCCCOCCOCCOC(C)=O | inactive | inactive |  |
| C=CC(=O)OCC(C)OCC(C)OCC(C)OC(=O)C=C (stereo not drawn) | inactive | inactive |  |
| O=C(O)CCCC(=O)O |  | inactive |  |
| COC(=O)CC(C)CCC=C(C)C (stereo not drawn) |  | inactive |  |
| CC(=O)C(C)C |  |  | inactive |

| Structure (SMILES) | outcome [1] | outcome [2] | outcome [3] |
| --- | --- | --- | --- |
| C=C[Si](OCCOC)(OCCOC)OCCOC |  |  | inactive |
| C[Si]1(C)O[Si](C)(C)O[Si](C)(C)O[Si](C)(C)O[Si](C)(C)O1 |  | inactive |  |
| CC12CCC(CC1)C(C)(C)O2 |  | inactive | inactive |
| O=C(OCc1ccccc1)c1ccc(O)cc1 |  | inactive | inactive |
| O=S(=O)(O)c1ccc(N=Nc2c(O)ccc3ccccc23)cc1 |  | inactive | inactive |
| CC(C)=CCl |  |  | inactive |
| CCc1cccc(C)c1N |  | inactive | inactive |
| O=c1c(O)c(-c2ccc(O)cc2O)oc2cc(O)cc(O)c12 |  |  | inactive |
| C=CC(=O)OCCCCCCCC(C)C |  | inactive |  |
| Cc1cccc(C(C)(C)C)c1O |  | inactive | inactive |
| CCCCCC[C@@H](O)C/C=C\CCCCCCCC(=O)OCC(O)CO (stereo partly drawn) | inactive | inactive |  |
| CC(=O)c1ccc(S(=O)(=O)NC(=O)NC2CCCCC2)cc1 |  | inactive | inactive |
| O=C(O)CC(C(=O)O)S(=O)(=O)O (stereo not drawn) | inactive | inactive |  |
| CCCCNC(=S)NCCCC |  | inactive | inactive |
| CCC(C)C(=O)OCCc1ccccc1 (stereo not drawn) |  | inactive |  |
| C=CC(=O)OCCCCCCCCCC |  | inactive |  |
| CC(C)COC(=O)CC(C(=O)OCC(C)C)S(=O)(=O)O (stereo not drawn) |  | inactive | inactive |
| CCCC1CCCC(=O)O1 (stereo not drawn) |  |  | inactive |
| Nc1ncnc2nc[nH]c12 | inactive | inactive |  |
